The values that follow come from PMC4552634, “A New Set of Chemical Starting Points with Plasmodium falciparum Transmission-Blocking Potential for Antimalarial Drug Discovery” (PLoS ONE, 2015).

A word on the % Inhibition: it is the relative decrease from the control value, in per cent.

The whole screen tested about 13,000 compounds, of which about 3,200 (25%) showed an effect of 50% or more. This is one part of the list.

The test system of the test is P. falciparum stage V gametocytes. The arrangement: BacTiter-Glo ATP luminescence viability of purified stage V gametocytes in 384-well plates, per cent inhibition versus DMSO. The settings on record: 48 h, 5 µM; inhibitor.
For `Cc1cccc2nc(-c3cccc(-c4cccc(CN5CCN(c6ccc(C#N)cn6)CC5)c4)c3)[nH]c12.O=C(O)C(F)(F)F` [TCMDC-133118], the “% Inhibition” value amounted to 18.89%.
Turning to `Cc1ccccc1OCC(O)CNC1CCC(NCC(O)COc2ccccc2C)CC1` (stereo not shown) [TCMDC-125142], the “% Inhibition” value was 150%.
With `O=C(NC1CCN(CCC(NC(=O)c2ccccc2)c2ccc(Cl)c(Cl)c2)CC1)c1ccc(Cl)cc1` (stereo not shown) [TCMDC-141712], the “% Inhibition” value is -1.186%.
On to `COc1ccc(-c2ccc(NC(=O)c3cccc(C#N)c3)cc2)cc1CN1CCNCC1` [TCMDC-132530], for which the “% Inhibition” value was -2.653%.
Under `Nc1ccnc(N2CCC(CCOc3cc(C(F)(F)F)nc4c(C(F)(F)F)cccc34)CC2)c1` [TCMDC-141364] stands 15.98%; under `CC(C)CC(=O)N1CCNC[C@@H]1C(=O)NCc1ccc(Cl)c(Cl)c1` [TCMDC-141242], 45.03%.
Turning to `CN(Cc1ccc(-c2ccc(C(F)(F)F)cc2)cc1)C(=O)Cn1c(CCc2cccc(F)c2F)cc(=O)c2ccc(OCCCN3CCCCC3)cc21` [TCMDC-141377], the “% Inhibition” value is on record as 112.1%.
Under `Cc1ccc(CN2CCC(C(=O)Nc3ccc(-c4cc5ccccc5[nH]4)cc3)CC2)o1` [TCMDC-124634] stands -0.9664%; under `COC(=O)c1ccc(OCC(O)CO)cc1O` (stereo not shown) [TCMDC-123463], 4.056%.
With `COc1ccc(Nc2nc(N/N=C/c3ccc(O)cc3)nc(Nc3ccc([N+](=O)[O-])cc3)n2)cc1` [TCMDC-124127], the “% Inhibition” value is listed as -40.32%.
For `c1ccc(C(c2ccccc2)N2CCC(NCc3ccc(OCCCN4CCCCC4)cc3)CC2)cc1` [TCMDC-141783], the “% Inhibition” value is recorded as 82.14%.
For `CCCCCCCN1CCC(NC(=O)Nc2ccnc3ccc(OC)cc23)C(CO)C1.O=C(O)C(=O)O` (stereo not drawn) [TCMDC-139969] the value was -36.82%; for `CCN(CC)CCCn1c(N)c(-c2nc3ccccc3[nH]2)c2nc(C#N)c(C#N)nc21` [TCMDC-123680], 117%.
Under `COc1ccc2ncc(Cl)c(NCC3(O)CCC(NCc4ccc5c(n4)NC(=O)CS5)CC3)c2n1` (stereo not drawn) [TCMDC-134671] stands 11.29%.
Consider `O=C(Nc1ccc2c(c1)CCN2C1CCN(Cc2ccc(F)cc2Cl)C1)c1ccco1` (stereo not shown) [TCMDC-135068], for which the “% Inhibition” value is -23.63%.
Under `COc1ccc(CNC(=O)c2cnc3cc(-c4c(C)noc4C)ccc3c2Nc2ccccc2C(C)(C)C)cc1.Cl` [TCMDC-136367] stands -23.94%.
Turning to `COc1ccccc1CCNc1nc(C)cc(N[C@@H](Cc2ccccc2)C(=O)NCCc2ccccc2)n1` [TCMDC-134803], the “% Inhibition” value is on record as 83.15%.
For `Nc1nc(N)c2c(ccc3c2ccn3C2C=CCCC2)n1` (stereo not drawn) [TCMDC-137861] the value was 26.32%; for `CC(C)COc1ccc(Cl)cc1Cc1ccc(-c2nc3ccc(CCN(C)C)cc3[nH]2)o1` [TCMDC-136891], 30.85%.
For `CC(C)Cn1cc(C2CCN(CCN3CCC(CNC(=O)c4ccc(-c5ccc(C(F)(F)F)cc5)cc4)CC3)CC2)c2ccccc21` [TCMDC-138852] the value was 92.78%; for `Cc1cc(N2CCN(C3CCCCC3)CC2)nc2cccc(O)c12` [TCMDC-124411], 54.36%.
`Fc1cccc(C=NNc2ccnc3cc(Cl)ccc23)c1` [TCMDC-123966]: the “% Inhibition” value is -20.4%.
As for `NS(=O)(=O)c1cccc(-c2ccc3nccc(-c4cccc(S(N)(=O)=O)c4)c3c2)c1` [TCMDC-138902], the “% Inhibition” value is 75.33%.
Consider `Nc1cccc(-c2ccc3ccnc(N)c3c2)c1` [TCMDC-136762], for which the “% Inhibition” value was 21.07%.
As for `COc1cc2ncnc(Nc3ccc(OCc4ccccc4)c(C(F)(F)F)c3)c2cc1OC` [TCMDC-131921], the “% Inhibition” value turned out to be 4.607%.
For `CN(/N=C/C=C/c1ccc(Cl)cc1)c1nc(NCCc2ccc(O)cc2)nc(N2CCNCC2)n1` [TCMDC-138546] the value was 80.85%.
Under `CN(C)c1ccc(C=C2SC(=N)N(c3nccs3)C2=O)cc1` [TCMDC-125861] stands -21.41%; under `CCCCC(N)COc1cccc2c(-c3ccncc3)c(-c3cccc(NC(=O)Nc4ccccc4)c3)nn12` (stereo not shown) [TCMDC-135537], 58.08%.
On to `CC(C)Oc1cc2c(cc1NS(=O)(=O)c1ccc(-c3ccc(Cl)s3)cc1F)CCN(C)CC2` [TCMDC-141582], for which the “% Inhibition” value is 18.13%.
Under `Cc1[nH]nc2cc(Nc3ccnc(Nc4ccc(CN5CCOCC5)cc4)n3)ccc12` [TCMDC-138633] stands 14.24%; under `O=C(Nc1ccc(OC2CCN(Cc3ccco3)C2)c(Cl)c1)c1ccc2ncccc2c1` (stereo not shown) [TCMDC-133987], 24.52%.
For `O=C(Nc1ccc([N+](=O)[O-])cc1Cl)c1cc(Br)cc(Cc2ccccc2)c1O` [TCMDC-124004], the “% Inhibition” value is reported as 12.42%.
For `Cc1csc(-c2ncc(OC[C@@H](N)Cc3ccccc3)cc2-c2ccc3n[nH]c(C)c3c2)c1` [TCMDC-136087] the value was -8.857%; for `O=C1Nc2cccc3c2C1(CCCCCN1CC=C(c2c[nH]c4ccccc24)CC1)CCC3` (stereo not drawn) [TCMDC-140570], 20.32%; for `COc1ccc2nc(-c3ccccc3)cc(NN=Cc3ccncc3)c2c1` [TCMDC-142041], -9.454%.
Under `CN1CCN(CCCNCc2ccc(Nc3nccc(Nc4ccc(Oc5ccccc5)cc4)n3)cc2)CC1` [TCMDC-138621] stands 88.79%; under `C#CCNC(=O)c1ccc(-c2ccnc(Nc3cccc(CCCN4CCOCC4)c3)n2)s1` [TCMDC-136764], 20.31%; under `FC(F)(F)c1ccc2[nH]c(-c3ccc(-c4ccc(CNCc5cnn(-c6ccccc6)n5)cc4)s3)nc2c1.O=C(O)C(F)(F)F` [TCMDC-132975], -22.66%.
As to `O=C1C2=C(Nc3ccccc3SC2c2cccs2)c2ccccc21` (stereo not shown) [TCMDC-124060], the “% Inhibition” value is recorded as -4.275%.
Regarding `O=C(c1ccc(Cl)cc1)C1CCN(CCCOc2ccc3c(c2)CCNCC3)CC1` [TCMDC-141781], the “% Inhibition” value is recorded as 60.35%.
As for `N#C/N=C(\NCCCCCCCCN/C(=N\C#N)NCCSCc1csc(N=C(N)N)n1)NCCCSc1csc(N=C(N)N)n1` [TCMDC-139456], the “% Inhibition” value was -7.363%.
Under `Nc1ncc(-c2ccc3nccc(-c4ccncc4)c3c2)cc1S(=O)(=O)N1CCCCC1` [TCMDC-134265] stands 97.23%; under `Oc1ccc2ccccc2c1CNCCC1CCCCC1` [TCMDC-137605], -1.678%.
For `CC(C)(C)C1CCC(C(=O)c2ccc3ccccc3c2O)CC1` (stereo not drawn) [TCMDC-137495] the value was 11.22%.
Under `COc1ccc(C)c(Nc2ccnc(Nc3ccc(-c4cnc[nH]4)cc3)n2)c1` [TCMDC-138695] stands -34.59%.
With `Cc1cc(N[C@@H](Cc2ccccc2)C(=O)NC2CCCC2)nc(NCCc2cccs2)n1` [TCMDC-134811], the “% Inhibition” value worked out at 53.29%.
`Fc1cccc(COc2ccc(Nc3ncnc4ccc(-c5nnc(C(F)(F)F)o5)cc34)cc2Cl)c1` [TCMDC-138162]: the “% Inhibition” value was -34.34%.
Turning to `Cc1ccccc1Oc1nc2ccccc2nc1SCC(=O)NC(C)C` [TCMDC-124733], the “% Inhibition” value turned out to be -10.37%.
For `COc1cccc(CCNCc2ccc(-c3cccc(CNC4CCCC4)c3)cc2)c1` [TCMDC-140493] the value was 66.56%; for `Nc1ccc(-c2ccc3ccnc(N)c3c2)cn1` [TCMDC-133428], 40.89%; for `CCNc1cc(C(=O)N[C@@H](Cc2ccoc2)[C@H](O)CNC(C)CCCC(C)C)cc(N2CCCCS2(=O)=O)c1` (stereo partly shown) [TCMDC-135411], 37.57%.
As to `COc1cc(NC(=O)c2sc(-c3ccc(Cl)cc3)cc2NC(=O)c2ccncc2)ccc1OCCN1CCCC1` [TCMDC-135398], the “% Inhibition” value was 121.8%.
On to `CC(=O)Nc1ccc(S(=O)(=O)N(Cc2cccc(Oc3ccccc3)c2)C2CCN(C/C=C(\C)CCC=C(C)C)CC2)cc1` [TCMDC-139619], for which the “% Inhibition” value was 47.01%.
Under `COc1cc2nc(N3CCC(CNC(=O)c4cccc5cccnc45)CC3)nc(N)c2cc1OC` [TCMDC-138181] stands 14.63%; under `Cc1nc2nc(N)nc(N)c2c(C)c1Cc1cccs1` [TCMDC-137642], -3.344%; under `CN(C)CCN(C)Cc1ccc(-c2ccc(NC(=O)c3cccc(C#N)c3)cc2)cc1` [TCMDC-132597], -16.52%.
Under `CC1CN(Cc2ccccc2)CCN1c1ccc(NC(=O)c2cccs2)cc1` (stereo not shown) [TCMDC-135005] stands 31.52%.
As for `O=C(Nc1ccc(Cn2nc(Cl)c(N3CCNCC3)cc2=O)cc1)Nc1ccc(-c2ccccc2)cc1` [TCMDC-141700], the “% Inhibition” value came out at -30.94%.
With `COc1ccc2nccc([C@@H](O)CN3CCC(NC(=O)C(=O)c4c[nH]c5c(C)cccc45)CC3)c2c1` [TCMDC-141107], the “% Inhibition” value is -28.63%.
For `C=CCc1cc(Cc2cnc(N)nc2N)c2ccc(C)nc2c1O` [TCMDC-137628], the “% Inhibition” value is listed as -3.473%.
For `O=C1CC(C(=O)O)CC(=O)N1` [TCMDC-125482] the value was 13.38%; for `COc1ccc(F)cc1-c1cccc(CNC2CCN(CC3Cn4c(=O)ccc5ccc(F)c3c54)CC2)c1` (stereo not shown) [TCMDC-134406], -45.9%.
For `COc1ccc2nc(C)cc(NN=Cc3cccc([N+](=O)[O-])c3)c2c1` [TCMDC-123972] the value was 49.98%; for `COc1cccc(-c2ccc3c(-c4cccc(NC(C)=O)c4)cnc(N)c3c2)c1` [TCMDC-134562], 29.05%; for `CN(CCN)Cc1cccc(-c2cccc(-c3nc4ccc(F)cc4[nH]3)c2)c1` [TCMDC-132822], 48.31%.
Turning to `COc1ccccc1-n1c(SCC(=O)Nc2ccccc2F)nc2cccnc21` [TCMDC-123647], the “% Inhibition” value is given as 7.521%.
For `Fc1ccc2[nH]c(-c3ccccc3)nc2c1CN1CCC(N2CCCC2)CC1` [TCMDC-136310] the value was 4.53%.
`N#Cc1ccc2[nH]cc(C(=O)CCCCCN(Cc3ccccc3)Cc3ccccc3)c2c1` [TCMDC-131257]: the “% Inhibition” value came out at 33.92%.
For the molecule `Cc1ccc(NC(=O)c2cc(Br)cc(N3CCCN(C)CC3)c2)cc1F` [TCMDC-135143], the “% Inhibition” value is -89.56%.
For `CN1CCN(c2ccc(Nc3c4ccccc4nc4ccccc34)cc2)CC1` [TCMDC-123912] the value was 39.23%.
